VDR inh: inhibitors of human vitamin D receptor; VDR-SRC2-3 peptide fluorescence polarization, 2 h; Potency, µM, inactives show max response, negative = inhibition, actives largely listed as inhibitors; 400,000 tested, 0.93% active; AID 504847; note: potency is the fitted concentration of half-maximal effect; % is set by controls: 0 for no effect and ±100 for the full control effect
Target sequence (P11473 whole entry, looked up): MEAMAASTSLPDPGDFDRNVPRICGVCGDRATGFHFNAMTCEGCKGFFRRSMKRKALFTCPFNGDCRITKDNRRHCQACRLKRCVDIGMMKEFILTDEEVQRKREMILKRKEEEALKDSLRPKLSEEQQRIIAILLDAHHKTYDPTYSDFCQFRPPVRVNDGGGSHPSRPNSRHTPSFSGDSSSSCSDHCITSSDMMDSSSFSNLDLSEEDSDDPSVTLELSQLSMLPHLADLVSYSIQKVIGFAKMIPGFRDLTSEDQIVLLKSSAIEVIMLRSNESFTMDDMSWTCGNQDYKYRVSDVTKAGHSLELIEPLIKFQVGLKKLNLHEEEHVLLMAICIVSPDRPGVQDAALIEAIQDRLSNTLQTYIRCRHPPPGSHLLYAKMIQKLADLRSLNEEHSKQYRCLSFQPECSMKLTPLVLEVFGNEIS
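FP read-out; VDR + SRC2-3 coactivator peptide; 23 nl compound by pintool; 2 h RT incubation; reagents held at 4 deg C, protected from light.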
TrxR1 inh: rat TrxR1 inhibition; recombinant rTrxR1, NADPH fluorescence consumption, selenite substrate; 390,000 tested, 1% active; Potency, µM (titrated, usually from 114 µM), without a hit: at the highest dose activity change, negative = inhibition, hits mostly inhibitors; O89049; note: potency is the fitted concentration of half-maximal effect; % is set by controls: 0 for no effect and ±100 for the full control effect; nearly all actives have a fitted effect of over 65% in size
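Rat TrxR1 (90 nM in the dispensed reagent) was pre-reduced with 400 uM NADPH for 5 min at room temperature, then incubated with compound for 15 min. After 400 uM selenite was added, NADPH fluorescence (Ex 340/Em 450 nm) was followed for 8 min.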
TrxR1 substrate: substrates of rat thioredoxin reductase 1. O89049. purified TrxR1 substrate turnover, NADPH consumption readout. Potency, µM (titrated, usually from 114 µM), without a hit: at the highest dose activity change, negative = substrate turnover. 390,000 tested, 0.01% active. AID 588456; note: potency is the fitted concentration of half-maximal effect; % is set by controls: 0 for no effect and ±100 for the full control effect; nearly all actives have a fitted effect of over 50% in size
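Rat TrxR1, dispensed at 90 nM, was prereduced with 400 uM NADPH (final) for 5 min at ~22 deg C, then incubated with compound 15 min before 400 uM selenite. A first-read NADPH fluorescence drop versus no-compound background flagged substrates.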
GCN5L2 inh-1: GCN5L2 (KAT2A) acetyltransferase inhibition. AID 504327. Potency, µM (top dose mostly 58.9 µM), without a hit: top-dose activity change, negative = inhibition, most hits filed as inhibitors. 390,000 tested, 0.21% active. Q92830. GCN5L2 HAT assay, ThioGlo1 CoA-SH fluorescence; note: potency is the fitted concentration of half-maximal effect; % is set by controls: 0 for no effect and ±100 for the full control effect
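ThioGlo1-coupled HAT assay: 20nM GCN5L2, 70uM acetyl-CoA, 75uM H3(1-25) peptide, pH 7.5. Fluorescence read at 340/540nm at start and after 20 min at room temperature.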
GCN5L2 inh-2: human KAT2A HAT inhibition, hit confirmation; shares compounds with GCN5L2 inh-1; GCN5L2 HAT, ThioGlo1 CoA fluorescence, 20 min; Potency, µM, actives largely listed as inhibitors; 140 tested, 70% active
Starred values were filed as active, the others as inactive; ? = inconclusive; . = no result given; [ ] = another dose, or the depositor's remark. Sampled rows, rich in hits. Any-hit rate of the full collection: about 1.8%. Calls come from the whole dose curve; as a rule, active = well fitted curve in the direction sought with a large enough effect; inconclusive = small, poorly fitted or top-dose-only effect, or another doubt; inactive = no such curve, though single readings can be large; an effect the other way counts as inactive or inconclusive.

SMILES | VDR inh | TrxR1 inh | TrxR1 substrate | GCN5L2 inh-1 | GCN5L2 inh-2
C[C@@H]1CCC[C@]2(C)CCCC[C@@]12O | 6% | . | . | 22% | .
Cc1ccc(C(=O)COC(=O)CNC(=O)CNC(=O)c2ccc(C)cc2)cc1 | -24% | 6% | 3% | -6% | .
Cc1ccc(S(=O)(=O)/N=C2/C=C(Sc3ncn[nH]3)C(=O)c3ccccc32)cc1 | 10µM* | ? | 10µM* | 22µM* | 1.3*
O=C(COC(=O)c1ccccc1)Nc1ncc([N+](=O)[O-])s1 | -25% | -23%[57.1 µM] | 2%[57.1 µM] | ? | 4.6*
CCCCCCCC1=CC2=C(Cl)C(=O)C(C)(OC(C)=O)C(=O)C2=CO1 (configuration not stated) | 50µM* | . | . | . | .
CCCCn1c(SCc2ccc(Cl)cc2)nc2c1c(=O)[nH]c(=O)n2C | 89µM* | 15%[57.1 µM] | -5% | -8% | .
COc1cccc2nc3cc(C)c(C)cc3nc12 | 22µM* | ? | ? | -3% | .
O=C(O)c1ccc(N2N=C(c3ccccc3)CC2c2ccccc2)cc1 (configuration not stated) | -22% | 85% | 417% | 16µM* | 14*
Cc1sc2ccccc2[n+]1C | . | 68% | 5% | . | .
O=C(O)c1c2c(nc3ccccc13)CCCC2 | . | 8%[0.0914 µM] | 8%[0.0914 µM] | . | .
CS[C@@H]1SC[C@H]2C(=O)N(C)C(C(C)C)C(=O)OC[C@@H](NC(=O)c3cnc4ccccc4n3)C(=O)N[C@@H](C)C(=O)N(C)[C@H]1C(=O)N(C)C(C(C)C)C(=O)OC[C@@H](NC(=O)c1cnc3ccccc3n1)C(=O)N[C@@H](C)C(=O)N2C (some centres not stated) | 17% | . | . | 15% | .
CCCn1c(N)c(C(=O)CSc2ncn[nH]2)c(=O)n(C)c1=O | 5% | 0% | 5% | -6% | .
CC(=O)NC12CC3CC(C1)CC(C(=O)Nc1c(C)n(C)n(-c4ccccc4)c1=O)(C3)C2 | -4% | -4% | -7% | 0% | .
O=C(c1cc2cc(Cl)ccc2[nH]1)N1CCN(c2ccccc2F)CC1 | 5% | 9% | 4% | 0% | .
CC(=NNS(=O)(=O)c1cccc([N+](=O)[O-])c1)c1ccc(-n2ccnc2)cc1 | -22% | -6% | -12% | 0% | .
CC[N+]1(CC(=O)c2ccc(OC)cc2)CCCCC1 | . | 11% | 2% | . | .
CCOC(=O)C1CCCN(C(=O)c2cc(-c3ccco3)nc3ccccc23)C1 (configuration not stated) | ? | ? | 408% | 28µM* | 18*
CCCSC1=C(C#N)C(c2cc(OC)ccc2OC)CC(=O)N1 (configuration not stated) | 18% | 7% | 7% | -1% | .
COc1c(O)c(O)c2cc(OC)c3c(OC)cc(=O)c4c5c(=O)c(OC)c(C(C)=O)c6c5c(c1CC=6C)c2c34 | ? | . | . | 17% | .
Cc1ccc(S(=O)(=O)NC(C(=O)Oc2ccc3c(C(F)(F)F)cc(=O)oc3c2)c2ccccc2)cc1 (configuration not stated) | 0% | -5% | 5% | ? | ?
O=C(O)c1cccc2c1C(=O)c1ccc(-c3ccc(F)cc3OCc3ccccc3)cc1S2(=O)=O | -8% | -25% | -4% | 22µM* | ?
COc1cccc(C(=O)NC(=S)Nc2cccnc2)c1 | -8% | ? | -3% | 42% | .
CCOc1ccccc1N/C(=C(/C(Cl)=C(Cl)Cl)[N+](=O)[O-])n1cncn1 | ? | 22µM* | -14% | -8% | .
CC(=O)N1c2ccccc2C2(O)N=C(C)SC12 (configuration not stated) | ? | -21% | -2% | 7.9µM* | 9.1*
CCC(=O)Nc1cc2[nH]c(=O)cc(C)c2cc1C | -12% | 5% | 23% | 2% | .
SMILES | VDR inh | TrxR1 inh | TrxR1 substrate | GCN5L2 inh-1 | GCN5L2 inh-2
CC(C)c1ccc(NC(=O)c2cc3c([nH]c2=O)CC(C)(C)CC3=O)cc1 | . | 10% | -1% | . | .
O=S1(=O)CCO[C@H]2CCCC[C@@H]2N1Cc1cccc(F)c1 | . | 11% | 5% | . | .
CC1(C)C(/C=C/C=C/C=C/C=C2\N(CCCCS(=O)(=O)O)c3ccc4ccccc4c3C2(C)C)=[N+](CCCCS(=O)(=O)[O-])c2ccc3ccccc3c21 | ? | 3.5µM* | -16% | 10µM* | .
CC(=O)NC(Cc1ccc(Cl)cc1)C(=O)NCC(N)C(=O)c1ccccc1 (configuration not stated) | . | -1% | -5% | . | .
CCN(CC)c1ccc(/C=C2\C(=O)N(c3nnc(C)c(=O)[nH]3)N=C2C)cc1 | 16µM* | -3% | -4% | -17% | .
OC(Cc1ccc2ccccc2n1)c1ccccc1 (configuration not stated) | . | 8% | -2% | . | .
CCN(CC)C(=O)COC(=O)c1cc(-c2ccco2)nc2ccccc12 | 12% | ? | 69% | ? | 32*
CCCCNc1cc(=O)n(C)c(=O)n1C | 10% | 3% | 1% | -15% | .
N#Cc1c(-c2cccs2)nc(SCc2ccc(Cl)cc2)[nH]c1=O | -5% | 23%[57.1 µM] | 8%[57.1 µM] | 25µM* | 29*
COc1ccc(OC)c(/C=C/C(=O)OCC(=O)N2C(C)CCCC2C)c1 (configuration not stated) | -15% | 5% | 16% | -11% | .
O=C(Cc1ccc(Cl)cc1Cl)Nc1cccc(S(=O)(=O)Nc2ccccc2F)c1 | ? | -28% | -14% | ? | ?
Cc1ccc(CNC(=O)c2cc3c(=O)n(C)c4ccccc4c3n2C)o1 | ? | ? | 6% | -4% | .
COc1ccc(N2CSC3=C(C#N)C(c4cc(OC)ccc4OC)CC(=O)N3C2)c(OC)c1 (configuration not stated) | 16µM* | 14µM* | 0%[57.1 µM] | ? | .
Cc1ccc(C2C3CSCC=C3C(C#N)=C(N)C2(C#N)C#N)cc1 (configuration not stated) | ? | ? | 9% | -3% | .
CCCCCCCC1=CC2=C(Cl)C(=O)C(C)(OC(C)=O)C(=O)C2=CN1C (configuration not stated) | 71µM* | . | . | . | .
CCOc1cc(/C=C2\CCCc3c2nc2ccccc2c3C(=O)O)ccc1OC | -22% | 79µM* | -12% | 25µM* | ?
CC1(C)C2CCC1(C)C(OC(=O)C[n+]1ccccc1N)C2 (configuration not stated) | -11% | -1% | 31% | 2% | .
CCS(=O)(=O)C1=NN2C(=N)/C(=C\c3ccc(OS(=O)(=O)c4ccccc4)cc3)C(=O)N=C2S1 | 50µM* | ? | -13% | 14µM* | 10*
CNC(=O)NC(=O)C(C)OC(=O)c1c2c(nc3ccccc13)/C(=C/c1cccs1)CC2 (configuration not stated) | -6% | 6% | 10% | 14µM* | ?
COc1ccc(NC(=O)c2cccc(C(=O)Nc3ccc(OC)cc3)n2)cc1 | . | . | . | -2% | .
CN(C)c1ccc(/C=C/c2ccnc3ccc([N+](=O)[O-])cc23)cc1 | . | -14% | 12% | . | .
COc1cc(/C=C(\C#N)C(N)=O)ccc1OS(=O)(=O)c1ccc(C)cc1 | ? | -39% | 8%[57.1 µM] | -7% | .
